ST2 inh – inhibitors of human ST2 (IL1RL1) binding to IL-33, primary screen, biochemical, AlphaLISA. Interleukin-1 receptor-like 1 (Homo sapiens), Q01638. AlphaLISA ST2-Fc/biotin-IL-33 interaction, 1 h. inhibition, % for hits at 17 µM. hit rate 2.3% among 78,000. AID 1259354, 2018; in the data active means inhibition above about 30%
Target sequence (Q01638 whole entry, looked up): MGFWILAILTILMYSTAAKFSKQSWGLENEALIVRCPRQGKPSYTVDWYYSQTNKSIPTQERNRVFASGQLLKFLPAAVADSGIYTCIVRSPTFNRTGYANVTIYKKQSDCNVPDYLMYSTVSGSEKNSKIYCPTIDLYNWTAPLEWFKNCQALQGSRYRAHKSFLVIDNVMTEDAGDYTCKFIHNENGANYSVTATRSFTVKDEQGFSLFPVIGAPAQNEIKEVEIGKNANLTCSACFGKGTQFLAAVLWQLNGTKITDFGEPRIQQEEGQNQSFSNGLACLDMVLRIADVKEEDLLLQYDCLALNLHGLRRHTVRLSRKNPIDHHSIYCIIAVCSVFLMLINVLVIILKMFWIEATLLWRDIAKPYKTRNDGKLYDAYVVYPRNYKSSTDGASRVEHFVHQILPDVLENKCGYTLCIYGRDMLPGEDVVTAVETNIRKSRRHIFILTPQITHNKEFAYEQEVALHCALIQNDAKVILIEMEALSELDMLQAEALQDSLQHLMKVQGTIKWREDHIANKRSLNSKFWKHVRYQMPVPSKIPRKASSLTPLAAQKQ
Starred values were filed as active, the others as inactive; i = inactive; ! = a repeat was not active. Many of the other results were omitted from the sample, so hits are more common in it than they were.

SMILES	ST2 inh
COc1cc(C(c2ccc(C)o2)c2ccc(C)o2)c([N+](=O)[O-])cc1OC	36%*
CC(=O)Nc1ccc(S(=O)(=O)NCc2ccccc2)cc1	i
O=C(c1ccc(Cl)cn1)N1C[C@@H]2C[C@H](C1)[C@@H]1CCCC(=O)N1C2	i
Cc1cc(C)c2c(=O)cc(C3C(=O)c4ccccc4C3=O)[nH]c2c1	i
Cc1nc(C(=O)Nc2ccc3c(c2)OCO3)cc2c1[nH]c1ccccc12	30%*
CC(C)(C)c1cc(C(C)(C)C)cc(S(N)(=O)=O)c1	i
CCNC(=O)N1CC[C@H](c2nc3ccc(OC)cc3[nH]2)C1	i
COc1ccc(S(=O)(=O)NCc2nc3cccnc3n2Cc2ccc(C)cc2)cc1	i
COc1ccc(-c2[nH]c3ccccc3c2C(C[N+](=O)[O-])c2ccco2)cc1 (configuration not stated)	i
COc1ccc(F)c(-c2cc(C)cnc2-n2cnnc2)c1	i
CC1(C)CC(NC2CC(C)(C)NC(C)(C)C2)CC(C)(C)N1	i
COC(=O)C1=C(NC(=O)c2ccccc2Br)CCS1	31%*
COc1cc2c(cc1OC)C(C(=O)NC1CCCCC1)C1c3ccccc3CCN1C2=O (configuration not stated)	i
COc1ccccc1/C=C/C1=NC(=C\c2ccc(C(C)C)cc2)/C(=O)O1	45%*
COc1cc(CN2CCN(c3ccccc3F)CC2)cc([N+](=O)[O-])c1O	i
Cc1nc2n(n1)C(c1ccccc1)C=C(c1ccccc1)N2 (configuration not stated)	i
N#CCc1nc(-c2ccccc2)cs1	i
O=C(NCc1ccccc1)Nc1ccc(Cl)cc1	30%*
CCn1cc2c(c1-c1ccc(OC)cc1)c(=O)n(C)c(=O)n2C	i
COc1cccc2sc(=NC(=O)c3nc4ccccc4s3)n(C)c12	i
CC(C(=O)O)n1c(Cc2ccccc2)n[nH]c1=O (configuration not stated)	i
Cn1c(=O)c2c3c(sc2n2cnnc12)CC(C(C)(C)C)CC3 (configuration not stated)	i
CCOc1ccc(S(=O)(=O)N2CCSC2c2cc(OC)ccc2OC)cc1 (configuration not stated)	i
O=C1C(=Cc2ccc(-c3ccc(F)cc3)o2)C(=O)c2ccccc21	i
COC(=O)C1C(=O)C2=C(CC1C)NC(C)=C(C(=O)OC1CCCC1)C2c1ccc(Cl)cc1 (configuration not stated)	i
SMILES	ST2 inh
COCc1cc(C)nc(SCC(=O)c2ccc(C)cc2C)c1C#N	i
CS(=O)(=O)c1ccc(CN2C[C@H](O)C[C@H]2c2nc(-c3ccc(F)cc3)no2)cc1	i
Cc1nnsc1CN(C)CC(=O)NC1CCCCCCC1	i
COc1ccc(C(Nc2ccccn2)c2ccc3ccc(C)nc3c2O)cc1C (configuration not stated)	31%*
O=C(c1ccc2c(c1)OCO2)N1CCN=C1SCc1ccc(Br)cc1	i
O=[N+]([O-])c1ccc(-c2nc(NCc3cccnc3)c3ccccc3n2)cc1	96%*!
O=C1c2cc(Cl)c(Cl)cc2C(=O)N1c1ccc(F)cc1	i
O=C(c1cc2ccccc2o1)N1CCN=C1SCc1cccc(C(F)(F)F)c1	i
CCOC(=O)c1[nH]c2ccc(F)cc2c1NC(=O)CNc1nccs1	i
CCN(CC)CCNC(=O)C1(O)c2cc(Br)ccc2NC(=O)N1c1ccccc1 (configuration not stated)	31%*!
COc1ccc2cc3cc(C(=O)NCCCOC(C)C)oc3nc2c1	i
COc1cc(O)c2c(=O)c(OC)c(-c3cc(O)c(OC)c(OC)c3)oc2c1	94%*
CC(=O)c1cccc(NC(=O)C(C)c2ccccc2)c1 (configuration not stated)	i
CC(=O)c1cccc(NC(=O)CSc2ccc(C)cc2)c1	i
Cc1cccc(C(=O)Nc2ccc(C)c(OCc3cc(=O)n4cccc(C)c4n3)c2)c1	33%*
COc1ccc(NC(=O)CCC2CCCN(C(=O)C3=CC(=O)CC(C)(C)O3)C2)cc1Cl (configuration not stated)	i
O=C1CSC(c2ccccc2)N1c1ccc(Cl)cc1 (configuration not stated)	i
COc1ccccc1C1C=C(Nc2ccccc2)C(=O)N1c1ccccc1 (configuration not stated)	i
COc1ccccc1-c1nc2ccc(Br)cc2c(=O)o1	i
CC(C)=CCn1c(N2CCCCCC2)nc2c1c(=O)[nH]c(=O)n2C	i
N#Cc1c(-n2cccc2C=O)sc2c1CCCC2	i
CN1C[C@@H](NC(=O)CC(C)(C)CC(=O)O)C[C@H]1c1nc(-c2ccccn2)no1	i
CCOc1ccc(-c2nc3cc(N=Cc4cc([N+](=O)[O-])ccc4O)ccc3o2)cc1	i
COc1ccc(OCc2ccccc2F)c(/C=C2\C(=O)NN(c3ccccc3)C2=O)c1	35%*
Cc1ccc(C(c2sc3nc(C)nn3c2O)N2CCCCC2)cc1 (configuration not stated)	i
SMILES	ST2 inh
Cn1c(CSc2nc3ccccc3o2)nc2ccccc21	i
COc1ccc(N=Cc2ccc(OCc3ccccc3)cc2)cc1OC	33%*
N#CC1=C(N)Oc2n[nH]c(C(F)(F)F)c2C1c1ccccc1 (configuration not stated)	i
COc1ccc(NC2CCCN(Cc3noc(C4CC4)n3)C2)cc1OC (configuration not stated)	i
O=c1[nH]c(Nc2nc3ccccc3[nH]2)nc2ccccc12	i
CCOC(=O)c1c(C)[nH]c(C(=O)N2CCCC(N(C)CCc3ccccc3)C2)c1C (configuration not stated)	i
N#Cc1c(N)n(CCN2CCOCC2)c2nc3ccccc3nc12	36%*
O=C(NCc1cccs1)c1cc(-c2ccc(Br)s2)nc2ccccc12	i
CSc1nc2c(c(=O)n1-c1ccc(Cl)cc1)SCC2	i
O=C(O)CCCNC(=O)c1ccncc1	i
COc1ccc(C(=O)O/N=C(/N)c2cccnc2)c(OC)c1	i
COc1ccc(C(=O)C[n+]2cnn(CC(=O)c3ccccc3)c2)cc1	i
CCC(=O)Nc1c(C)ccc2nsnc12	i
COc1ccc(Nc2cc(C)nc(Nc3ccc(NC(=O)CCC4CCCC4)cc3)n2)cc1	30%*
Cc1onc(-c2ccccc2)c1C(=O)N1CCCC(Nc2ccc3c(c2)OCCO3)C1 (configuration not stated)	i
Cc1cc(C)c2c(N)c(C(=O)Nc3ccc(Br)cc3)sc2n1	i
OCCN(Cc1ccccc1)Cc1ccccc1	i
CCN(CC)CCNC(=O)C1(O)c2ccccc2NC(=O)N1c1ccccc1 (configuration not stated)	i
CCCC(=O)N(c1ccc(C)c(C)c1)C1C=CS(=O)(=O)C1 (configuration not stated)	i
Cc1ccc2sc(-c3ccc(NC(=O)c4ccco4)cc3)nc2c1	i
CCSc1nnc(NC(=O)CN2CCCC2c2ccccn2)s1 (configuration not stated)	i
COc1ccc(N(CC(N)=O)S(C)(=O)=O)cc1Cl	i
Cc1cc(C)cc(C(=O)N(c2ccc(C(C)C)cc2)C2C=CS(=O)(=O)C2)c1 (configuration not stated)	i

Screening data from PubChem.
